Laboratory results taken from PubChem BioAssay (NCI).
Compounds without any hit were thinned out: in the full panel of roughly 79,000, 15% have a hit. Cut-off read from the data, not from the text of the source: active = growth inhibition above about 70%; inactive = the rest.

Experiments:
[1] = NCI Yeast Anticancer Drug Screen. Data for the rad50 strain (AID 155);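 note: 0% = growth of vehicle-only cultures of the same strain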; details: S. cerevisiae rad50 strain growth inhibition; at 50.0 µM; active compounds read high
In short: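 Relative growth inhibition (compound vs vehicle) was measured in yeast with a defined repair-gene alteration.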

[2] = NCI Yeast Anticancer Drug Screen. Data for the mec2-1 strain (AID 157); details: S. cerevisiae mec2-1 strain, at 50.0 µM, active compounds read high
In short: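 Each compound was tested on mec2-1 yeast, a strain altered in DNA damage repair or cell cycle control. Growth inhibition is reported relative to vehicle.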

[3] = NCI Yeast Anticancer Drug Screen. Data for the sgs1 mgt1 strain (AID 161);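 note: 0% = growth of cultures given vehicle only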; details: S. cerevisiae sgs1 mgt1 strain, at 50.0 µM, active compounds read high
In short: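 Mutant yeast exposed to compound; growth scored against vehicle-only wells.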

[4] = NCI Yeast Anticancer Drug Screen. Data for the cln2 rad14 strain (AID 165);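 note: 0% = growth equal to vehicle treated cultures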; details: S. cerevisiae cln2 rad14 strain, at 50.0 µM, active compounds read high
In short: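 Test compounds were added to cln2 rad14 yeast cultures; inhibition of growth was then determined by comparison with vehicle treatment.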

[5] = NCI Yeast Anticancer Drug Screen. Data for the bub3 strain (AID 167); details: S. cerevisiae bub3 mutant strain, at 50.0 µM, active compounds read high
In short: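 Screening used yeast with an engineered genetic alteration affecting cell cycle control. Compound-exposed cultures were compared with vehicle cultures, and reduced growth was taken as inhibition.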

[6] = NCI Yeast Anticancer Drug Screen. Data for the mlh1 rad18 strain (AID 175); details: S. cerevisiae mlh1 rad18 strain growth inhibition; at 50.0 µM; active compounds read high
In short: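 Inhibition values reflect reduced growth of mutant yeast versus vehicle-treated controls following compound exposure; the mutations affect DNA damage repair.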

Measured: growth inhibition

C(=N\NC1=NCCCCN1)/c1ccc2ccccc2c1
inactive: [1] 14.1% | [2] -1.75% | [3] -32% | [4] -34.6% | [5] -2.35% | [6] 7.6%

CCC(C)NC(=O)c1ccccc1C (stereo unspecified)
inactive: [1] 6.25% | [2] -2.75% | [3] -3.2% | [4] -10.2% | [5] 8.15% | [6] -0.2%

Cc1cc2nc3c(=O)[nH]c(=O)nc-3n(CC(O)C(O)C(O)C(O)CO)c2cc1C (stereo unspecified)
inactive: [1] 33.5% | [2] 3.2% | [3] -14.4% | [4] 7.05% | [5] -7.7% | [6] 23.2%

CN(C)CC(CN(C)C)C(=O)O
inactive: [1] -0.2% | [2] 2.75% | [3] -13.3% | [4] 22% | [5] -6.25% | [6] -15.7%

O=C(O)CCc1ccc2c(c1)C(=O)CC2
inactive: [1] -35% | [2] -27.9% | [3] -23.2% | [4] -16.1% | [5] -3.95% | [6] -37.4%

CC(C)(C)c1ccc(O)c(C(O)c2cccnc2)c1 (stereo unspecified)
inactive: [1] 18.7% | [2] 16.6% | [3] 16.5% | [4] 13.9% | [5] 29.8% | [6] 39.2%

O=C(O)C1CCOCC1
inactive: [1] 9.9% | [2] 0.7% | [3] 2.35% | [4] 4% | [5] 15.2% | [6] -0.4%

CC1(CO)CCCC1NCCNC1CCCC1(C)CO (stereo unspecified)
inactive: [1] 8.6% | [2] -6.7% | [3] 3.35% | [4] 10.3% | [5] -27.9% | [6] 15.5%

CCN(CC)CC(Oc1ccccc1)C(=O)c1ccccc1 (stereo unspecified)
inactive: [1] -10.2% | [2] -15.7% | [3] 4.75% | [4] -30.1% | [5] -11.4% | [6] -7.4%

CCC(=O)C1CCCCN1 (stereo unspecified)
inactive: [1] 10.7% | [2] 17.1% | [3] -11.1% | [4] -48.4% | [5] -3.15% | [6] 3%

O=CC(O)C(O)C(O)C(O)COC(=S)OCC(O)C(O)C(O)C(O)C=O (stereo unspecified) (tested in a mixture with another compound)
inactive: [1] -4.35% | [2] -10.1% | [3] -2.85% | [4] -3.1% | [5] 6.05% | [6] -4.25%

CC1CCC(=O)N1c1ccc(N)cc1 (stereo unspecified)
inactive: [1] -19% | [2] -15.5% | [3] -15.2% | [4] 11.2% | [5] -23.3% | [6] 10.1%

O=C(Nc1ccc(C2=NCCN2)c(O)c1)c1ccc(C(=O)Nc2ccc(C3=NCCN3)c(O)c2)cc1
inactive: [1] 32.6% | [2] 3.95% | [3] 23.2% | [4] 36.2% | [5] 7.5% | [6] 28.6%

Cc1ccc(S(=O)(=O)CCN2CCCC2)cc1
inactive: [1] -3.85% | [2] -14.7% | [3] -5.6% | [4] -47.2% | [5] 7.95% | [6] -9.55%

CCCCOC1NC(=O)NC(=O)C1(F)C(=O)OCC (stereo unspecified)
inactive: [1] 4% | [2] -9.75% | [3] 5.45% | [4] 9.4% | [5] -9.55% | [6] -0.85%

CC(C)CNN(CC(C)C)C(N)=O
inactive: [1] -32.7% | [2] -25% | [3] -19.8% | [4] -24.7% | [5] -25.6% | [6] -20.1%

CC1(C)NNC(=S)NC1=O
inactive: [1] -11.7% | [2] -13.6% | [3] -7.65% | [4] 17.1% | [5] -15.6% | [6] -5.5%

CC(O)c1ccc2c(c1)Nc1ccccc1S2 (stereo unspecified)
inactive: [1] -6.95% | [2] -21.9% | [3] -16.4% | [4] -7.05% | [5] -24.4% | [6] -11%

COc1ccc(/C=N/NC(N)=S)cc1
inactive: [1] 24.1% | [2] 14.6% | [3] 28.6% | [4] -13% | [5] 12.8% | [6] 46.6%

[N-]=[N+]=Nc1ccccc1-c1ccccc1[N+](=O)[O-]
inactive: [1] 35% | [2] -6.3% | [3] 40.3% | [4] 0.4% | [5] -6.4% | [6] 28.6%

COC1(c2ccc(C)cc2)c2cccc3cccc(c23)C1(O)c1ccc(C)cc1 (stereo unspecified)
inactive: [1] 18.6% | [2] 15.6% | [3] 12% | [4] 21.6% | [5] -4.15% | [6] 9.9%
